SMILES strings stand for the structures. The campaign covered roughly 69,000 compounds. About 8,600 (12%) showed an effect of 50% or more. Shown is part of a subset that was picked to be rich in strong results.

In the assay the test system is Plasmodium berghei. The assay can be described thus: Screen against P. berghei liver stage (PbLuc), transformed with Luciferase, at 10uM. Conditions: tested at 10 uM. Type of assay: functional, HepG2.
As for `COC(=O)N1CCCN(Cn2nc(C)c(Br)c2C)CC1`, the INHIBITION came out at 13%.

As for `O=C(O)C1(Cc2ccccc2Cl)CCN(c2ncnc3[nH]ccc23)CC1`, the INHIBITION worked out at 43.3%. Next, `COc1ccccc1C(C)CNC(=O)c1c(C)nn(C)c1OC` (stereo unspecified): 0.705%. Then `Cc1ccc(-n2nc(C)cc2N)nn1`, with -24.2%; and `O=C(O)c1cc(S(=O)(=O)Nc2cccc(F)c2F)cc2c1OCCO2`, with 22.3%; and `Nc1cccnc1N1CCCCCC1`, with -12.1%. Next, `COCCN1C[C@@H]2CC[C@H]1CN(C(=O)CCn1cc(Cl)cn1)C2`: 26.6%; `CCN(CC1CCCO1)C(=O)Nc1cccc(N2CCOCC2)c1` (stereo unspecified): 54.4%; `OCC1(NCc2cccc(-n3cccn3)c2)CCOCC1`: 43.4%.

Turning to `CN(C)c1cccc(C(=O)Nc2ccn(CCc3ccncc3)n2)c1`, the INHIBITION was 40.7%. Next, `CCc1nc(NCCc2nc(C)c(C)s2)c2cnn(C)c2n1`: 27.6%; `COc1ccc(-c2n[nH]c(C)c2CC(=O)NCC2CCOCC2)cc1`: 51.9%.

Regarding `c1cncc(-c2nnc(C3(c4ccc5c(c4)OCO5)CCOCC3)o2)c1`, the INHIBITION is 72.2%. Next, `O=C(Nc1cccc(Cn2cccn2)c1)N1CCCC(N2CCCC2)C1` (stereo unspecified): 16.2%.

As for `O=C(O)C1(Cc2cccc(-c3ccc(F)c(F)c3)c2)CCOCC1`, the INHIBITION was 58.6%.

In the case of `CC(NC(=O)NCCNc1ccccn1)c1cccs1` (stereo unspecified), the INHIBITION was 19.6%. Then `COc1nn(C)c2c1CCCN(C(=O)c1c[nH]cn1)C2`, with 14%. Next, `CC(=O)N1CC(=O)N(c2ccccc2)CC12CCN(Cc1cccs1)C2` (stereo unspecified): 6.38%; `COCc1cc(NCCCSc2nnc(C)s2)ncn1`: 58.8%; `Cn1ccnc1NC[C@@H]1CCC[C@@H]2CN(Cc3nccs3)C[C@@H]21`: 29%.

As for `O=C(CC1CCCC1)N1CCn2cc(Cn3cccn3)nc2C1`, the INHIBITION was 31.1%. As for `CC1CC(=O)c2cc(C(=O)N3CCc4ccccc43)c(=O)[nH]c2C1` (stereo unspecified), the INHIBITION is listed as 21.5%.

With `Cc1ccc(Nc2nccc(C3CCN(C(=O)CN)C3)n2)nc1` (stereo unspecified), the INHIBITION came out at 58.1%. For the molecule `CC(C)COCCC(=O)NCc1cn2cc(Br)ccc2n1`, the INHIBITION is 55.1%. Then `CN(C)CC(=O)NC1CC(=O)N(CCc2ccccc2)C1` (stereo unspecified), with 11.2%; and `CC(C)N1CCC(CC(=O)NC(C(=O)O)c2ccc(F)cc2)CC1` (stereo unspecified), with 33.9%; and `O=C(c1cc(Br)c[nH]1)N1CCN(Cc2ccco2)CC1`, with 55.4%. Next, `Cc1ccc(C)c(CC(=O)NC2(C#N)CCOCC2)c1`: 20.4%; `COc1ccc2nc(NC(=O)c3c(C(=O)O)cnn3C)sc2c1`: 28.7%. For `CN(C)C(=O)N1CCN(C(=O)c2ccc(Cl)cc2)CC2(CNC(=O)C2)C1` (stereo unspecified), the INHIBITION turned out to be 21.7%. For the molecule `CCOCCN1CCN(CC(O)c2ccc(C(F)(F)F)cc2)CC1` (stereo unspecified), the INHIBITION is reported as 24%. Then `COc1cc(C)sc1C(=O)N1CC(c2cccnc2)C1`, with 56.8%; and `O=C(CCCOc1ccccc1F)Nc1cc[nH]n1`, with 11.5%. For the molecule `NC(=O)CN(C(=O)C1Cc2cc(Cl)ccc2O1)C1CCCC1` (stereo unspecified), the INHIBITION is reported as 6.83%.

Consider `CN1C(=O)CCc2cc(NC(=O)C3CC(=O)N(CC4CC4)C3)ccc21` (stereo unspecified), for which the INHIBITION was -5.57%. As for `O=C(NCCNc1ncccn1)C1CCN(C(=O)c2ccoc2)CC1`, the INHIBITION is -2.53%. Next, `Cc1ccnn1CCC(=O)N(Cc1ccsc1)CC(C)C`: 41.5%; `COc1cccc(C(=O)N2CCc3c(nc(N)[nH]c3=O)C2)c1C`: 21.8%.

`Cc1nc(NC(C)C)nc2c1CN(Cc1nccn1C)CC2`: the INHIBITION is -4.02%. Then `COCC1c2c(cnn2C)CCN1Cc1ccc(C)cc1` (stereo unspecified), with 31.7%; and `CC(Nc1cnn(C)c(=O)c1Cl)c1ccc(F)cc1` (stereo unspecified), with 65.9%; and `CC(C)NC(=O)c1cccc(Oc2ccc3nncn3n2)c1`, with 2.84%.

For the molecule `Cc1cc(NCCCNc2cccnc2)n2nc(C)c(C)c2n1`, the INHIBITION is given as 3.945%. On to `O=C(c1ccco1)N1CCCC1C1CCN(Cc2ccccc2)CC1` (stereo unspecified), for which the INHIBITION worked out at 21.3%.

Turning to `CCc1nccn1-c1cncc(C2CCCN2Cc2ccccc2)n1` (stereo unspecified), the INHIBITION turned out to be 45.6%. Next, `Cc1ccc(CNc2cc(N3CCCC3CO)ncn2)s1` (stereo unspecified): -23.9%; `O=S(=O)(NCc1ccccc1)Nc1cccc(Cn2cncn2)c1`: 47.2%; `Cc1ccc(CNC2CCCc3c2cnn3C)s1` (stereo unspecified): -10.8%. Then `CCc1cc(CN(C)C(=O)CN2CC(c3ccccc3)CC2=O)on1` (stereo unspecified), with 9.91%; and `CCN1C(=O)C(C)(C)c2cc(NC(=O)c3ccn(CC)n3)ccc21`, with -42.9%; and `CC(Cc1c(F)cccc1F)NC(=O)Nc1cnn(CC(N)=O)c1` (stereo unspecified), with 31.1%. Regarding `CN(C)C(=O)[C@H]1C[C@H]2OCC[C@H]2N(Cc2ccc3ccccc3n2)C1`, the INHIBITION is listed as 25.2%. Next, `Cc1nn(C)c(Cl)c1C1CCCN1Cc1nnc(C2CC2)o1` (stereo unspecified): -31.1%; `CCNC(=O)N(C)C1CCCc2nc(C)sc21` (stereo unspecified): 64.9%.

In the case of `Cn1ncc(N2CCC(CNC3Cc4ccccc4C3)C2)cc1=O` (stereo unspecified), the INHIBITION is 58.7%.

As to `CS(=O)(=O)c1ccc(CNc2nccc(C(F)(F)F)n2)cc1`, the INHIBITION amounted to -33.9%. Then `COCc1ncc(CN2CC[C@@](O)(COC)C(C)(C)C2)cn1`, with 31%; and `Cc1ncsc1CN1C[C@@H]2CCCO[C@@H]2[C@H](N(C)C(C)C)C1`, with 50.7%.

As for `COCCN(CCOC)C(=O)NC1CCCCC1`, the INHIBITION was found to be 50.8%. `CC(C(=O)NCc1ccnc(N2CCCC2)c1)n1cccn1` (stereo unspecified): the INHIBITION was determined as 13.275%.

As for `CSc1ccc(CNC(c2ccccc2)c2nccn2C)cc1` (stereo unspecified), the INHIBITION amounted to 79.1%. As to `CCCC(=O)N1CCCC(Cn2cc(-c3ccc(F)cc3)nn2)C1` (stereo unspecified), the INHIBITION came to 1.24%. Take `CSc1nc2ccsc2c(=O)n1CC(=O)NC1CCCCC1`: the INHIBITION was 26.6%. In the case of `O=C(c1cccs1)N1CCc2ncnc(C3CCOC3)c2CC1` (stereo unspecified), the INHIBITION was 53.2%. Next, `O=C(Cn1cccc1)NCC1CCN(Cc2cc3ccccc3[nH]2)C1` (stereo unspecified): 46.7%. As for `CNC(=O)CN(C)C(=O)c1cc2ccccc2cc1OC`, the INHIBITION is given as 45.2%.

In the case of `Cc1nn(Cn2ccc(C(=O)N3CCCCCC3)n2)c(C)c1Cl`, the INHIBITION turned out to be 26.9%. Then `CCC(Oc1ccccc1)c1nn2c(CN(CC)CC)nnc2s1` (stereo unspecified), with -31.7%. Next, `CCCN1CCC(NC(=O)Nc2ccc(OC)c(OC)c2)CC1`: -4.46%. Take `CNc1snc(C)c1C(=O)N1CCC(Nc2ccc(C)nn2)CC1`: the INHIBITION amounted to 1.15%. Then `COc1cc(C(C)NCc2ncccc2C)ccc1SC(F)F` (stereo unspecified), with 66.2%; and `Cc1cc(C)c2c(N3CCC(C(=O)N4CCOCC4)CC3)ncnc2n1`, with 30.9%.

Consider `O=C(NCC1CC1)Nc1cnc2ccc(F)cc2c1O`, for which the INHIBITION is 23.2%.

As to `COc1ncccc1CN1C[C@@H]2COC[C@]2(COc2cccnc2)C1`, the INHIBITION worked out at -2.17%. Next, `CCn1cc(NC(=O)NC(CO)Cc2c[nH]c3ccccc23)cn1` (stereo unspecified): 32.3%; `CCc1cc(=O)[nH]c(-c2ccc(NCCC(C)O)nc2)n1` (stereo unspecified): 36.9%; `CC(C)n1c(=O)[nH]c2cn(-c3ccc(F)cc3)c(=O)n21`: 3.16%. Then `CCN(Cc1cccc2c1OCO2)C(=O)NC1CC1`, with 36.4%; and `Cc1cc(=O)c(C(=O)N2CCCCC2c2ccc(F)cc2)c[nH]1` (stereo unspecified), with -4.37%. Next, `Cc1cc2nc(C(C)C)cc(N3CCC(Oc4ncccn4)CC3)n2n1`: -17.1%; `CSCC(CCO)NC(=O)Nc1ccc(C)cc1C` (stereo unspecified): -7.53%. As for `Cc1nc(C)n(CC2CN(Cc3cscn3)CCO2)n1` (stereo unspecified), the INHIBITION was 21.935%. Next, `O=S(=O)(c1ccc(Cl)s1)N1CCN(Cc2nc(-c3ccco3)cs2)CC1`: 86.6%.

Turning to `Cc1ccnn1CCCNC(=O)C1CCN(S(C)(=O)=O)CC1`, the INHIBITION is 77.7%. Then `CCn1c(CN2CCC(O)(c3ccc4c(c3)OCO4)CC2)cnc1SC`, with 34.15%.

As for `OCCOCCNCC1(c2ccc(F)cc2)CCOC1` (stereo unspecified), the INHIBITION came out at 31.6%. Then `Cc1nc(N2CCCC2)ccc1NCc1ccccn1`, with 42.3%; and `CC(C)CCN1CCN(C(=O)c2cnccn2)CC1`, with 25%. On to `O=C(CCc1cc2n(n1)CCNC2)NCCS(=O)(=O)N1CCCC1`, for which the INHIBITION was -18.1%. Then `CCOC(=O)CCn1cnc2onc(-c3ccc(OC)cc3)c2c1=O`, with 71.4%; and `COc1ccc2[nH]c3c(N(C)CC4OCCO4)ncnc3c2c1`, with -112%.

For the molecule `CCn1ncc(Nc2[nH]cnc3nncc2-3)c1C`, the INHIBITION stood at 31.2%. For the molecule `CS(=O)(=O)N[C@@H]1CN(Cc2ccccc2)C[C@@H]2CCCO[C@@H]21`, the INHIBITION is given as -57.7%. Then `COc1ccncc1NCc1cscn1`, with 21.6%; and `NC1(c2nc(-c3ccccc3)cc(=O)[nH]2)CCCC1`, with -13.7%; and `CC(=O)N1CCn2c(-c3cccc(F)c3)cnc2C12CCNCC2`, with 24.9%.

With `CCOCCN1CCC=C(C2c3nc[nH]c3CCN2C(C)=O)C1` (stereo unspecified), the INHIBITION was 36.6%. Take `Cc1ccc2ncn(C(C)Cn3cccn3)c(=O)c2c1` (stereo unspecified): the INHIBITION was 3.82%. As to `O=C(Cc1ccsc1)N1CCCCC1c1ccn2ccnc2n1` (stereo unspecified), the INHIBITION worked out at 47.1%. Take `Cc1cccc(N2N=C(C(=O)NC(C)Cc3ccco3)CCC2=O)c1` (stereo unspecified): the INHIBITION was found to be 32%. Then `O=C(NCc1ccco1)[C@@]12CCO[C@@H]1CCN(CCN1CCCC1)C2`, with 22.4%; and `CCOc1ccc(C(=O)Nc2ccn(CC)n2)cc1`, with -125%. As to `Clc1cccc(CNC2CCN(CCc3ccncc3)CC2)c1`, the INHIBITION was found to be 52.9%. Then `COCCn1ccnc1C1CCCN(C(=O)CSc2nnc(C)o2)C1` (stereo unspecified), with 20.9%; and `Cc1ccc(F)c2c1N(C(=O)c1cn(CC(=O)N(C)C)nn1)CCC2`, with -9.21%; and `O[C@H]1CCN(CCCOc2ccccc2F)C[C@@]12CCCO2`, with 33.85%.
